# Data taken from paper PMC7862700, “An all-to-all approach to the identification of sequence-specific readers for epigenetic DNA modifications on cytosine”.
# Tests used:
# Experiment in all cases: DAPPL (digital affinity profiling via proximity ligation, sequencing); 10 mM Tris-HCl pH 7.5, 50 mM NaCl, 1 mM DTT, 4% glycerol, room temperature, 30 min; GST-TFs on glutathione beads, 16-mer random dsDNA library, 0.1% formaldehyde crosslink after washing; high values mean tight binding
# FEV = molecular target: T1, FEV (Homo sapiens, UniProt Q99581 1-238); conditions: protein: recombinant; tags: N-terminal GST; dsDNA, one strand shown
# T1 sequence: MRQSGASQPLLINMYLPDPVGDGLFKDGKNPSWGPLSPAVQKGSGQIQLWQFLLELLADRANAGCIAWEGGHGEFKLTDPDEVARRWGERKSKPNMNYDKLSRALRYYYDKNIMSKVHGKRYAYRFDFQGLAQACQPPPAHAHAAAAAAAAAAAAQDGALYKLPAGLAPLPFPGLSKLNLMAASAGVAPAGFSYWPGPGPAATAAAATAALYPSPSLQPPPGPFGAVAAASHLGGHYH
# Outline: (§1)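 Binding signal is each hexamer's read frequency for a factor divided by its frequency in the tag-only sample. The factors were GST-fused human transcription factors from yeast, captured on glutathione beads, DNA-barcoded and pooled with that sample. Pools were incubated with 200 nmole of a random double-stranded 16-mer DNA library in Tris/NaCl/DTT/glycerol buffer at room temperature for 30 min, then washed, crosslinked with 0.1% formaldehyde, proximity-ligated with BsaI/T4 ligase (1 h, 37 °C), PCR-amplified and sequenced on an Illumina NextSeq500.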
# ETV5 = ETV5 (Homo sapiens, UniProt P41161 1-510); conditions: protein: recombinant; tags: N-terminal GST; dsDNA, one strand shown
# Sequence of ETV5 (P41161 whole entry): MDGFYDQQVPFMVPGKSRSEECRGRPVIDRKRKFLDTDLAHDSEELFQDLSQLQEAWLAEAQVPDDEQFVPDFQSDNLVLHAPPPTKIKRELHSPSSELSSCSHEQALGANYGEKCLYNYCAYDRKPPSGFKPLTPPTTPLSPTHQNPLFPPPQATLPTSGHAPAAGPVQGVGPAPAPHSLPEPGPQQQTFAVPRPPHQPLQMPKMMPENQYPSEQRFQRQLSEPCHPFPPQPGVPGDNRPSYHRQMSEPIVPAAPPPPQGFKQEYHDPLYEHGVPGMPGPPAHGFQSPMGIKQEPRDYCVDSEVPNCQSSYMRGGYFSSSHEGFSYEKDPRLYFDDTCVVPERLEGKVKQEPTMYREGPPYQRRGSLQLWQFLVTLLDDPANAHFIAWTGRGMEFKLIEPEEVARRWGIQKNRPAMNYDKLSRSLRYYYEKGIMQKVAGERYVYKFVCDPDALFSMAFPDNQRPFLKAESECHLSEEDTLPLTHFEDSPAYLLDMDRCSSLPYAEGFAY
# Outline: as §1
# HSF1 = HSF1 (Homo sapiens, UniProt Q00613 1-529); conditions: protein: recombinant; tags: N-terminal GST; chain copies: 3; dsDNA, one strand shown
# Sequence of HSF1 (Q00613 whole entry): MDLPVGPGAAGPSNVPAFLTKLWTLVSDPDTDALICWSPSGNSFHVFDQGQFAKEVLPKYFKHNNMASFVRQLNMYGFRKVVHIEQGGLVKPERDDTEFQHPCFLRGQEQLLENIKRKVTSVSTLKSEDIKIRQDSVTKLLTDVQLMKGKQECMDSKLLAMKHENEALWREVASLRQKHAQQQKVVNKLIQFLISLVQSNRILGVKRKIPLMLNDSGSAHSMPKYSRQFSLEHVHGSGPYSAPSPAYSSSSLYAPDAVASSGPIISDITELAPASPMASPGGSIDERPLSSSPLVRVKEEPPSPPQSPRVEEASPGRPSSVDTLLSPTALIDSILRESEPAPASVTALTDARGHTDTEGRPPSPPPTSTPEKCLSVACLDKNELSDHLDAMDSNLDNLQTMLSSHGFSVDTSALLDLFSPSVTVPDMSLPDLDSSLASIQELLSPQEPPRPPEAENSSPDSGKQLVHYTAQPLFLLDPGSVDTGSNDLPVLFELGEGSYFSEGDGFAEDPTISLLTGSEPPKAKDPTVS
# Outline: as §1
# ELF4 = ELF4 (Homo sapiens, UniProt Q99607 1-663); conditions: protein: recombinant; tags: N-terminal GST; dsDNA, one strand shown
# Sequence of ELF4 (Q99607 whole entry): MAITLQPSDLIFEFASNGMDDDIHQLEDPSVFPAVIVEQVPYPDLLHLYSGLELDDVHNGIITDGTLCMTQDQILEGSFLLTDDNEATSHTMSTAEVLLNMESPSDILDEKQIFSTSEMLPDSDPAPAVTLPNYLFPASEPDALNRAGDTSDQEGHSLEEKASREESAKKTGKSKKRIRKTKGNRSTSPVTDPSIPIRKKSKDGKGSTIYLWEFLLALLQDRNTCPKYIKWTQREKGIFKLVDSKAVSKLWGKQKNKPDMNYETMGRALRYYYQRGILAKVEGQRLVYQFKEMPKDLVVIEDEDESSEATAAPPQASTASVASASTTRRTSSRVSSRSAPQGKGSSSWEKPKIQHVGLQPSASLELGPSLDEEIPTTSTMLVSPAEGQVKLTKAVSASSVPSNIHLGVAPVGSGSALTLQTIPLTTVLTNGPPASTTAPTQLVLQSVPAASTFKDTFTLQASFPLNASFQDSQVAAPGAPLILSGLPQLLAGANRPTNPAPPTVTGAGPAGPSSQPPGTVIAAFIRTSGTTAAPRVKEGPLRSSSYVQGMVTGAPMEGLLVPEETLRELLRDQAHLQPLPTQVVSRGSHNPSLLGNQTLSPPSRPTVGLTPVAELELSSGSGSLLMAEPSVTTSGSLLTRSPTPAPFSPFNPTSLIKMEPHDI
# Outline: as §1
# ELK4 = molecular target: T2, ELK4 (Homo sapiens, UniProt P28324-2 1-405); conditions: protein: recombinant; tags: N-terminal GST; dsDNA, one strand shown
# T2 sequence: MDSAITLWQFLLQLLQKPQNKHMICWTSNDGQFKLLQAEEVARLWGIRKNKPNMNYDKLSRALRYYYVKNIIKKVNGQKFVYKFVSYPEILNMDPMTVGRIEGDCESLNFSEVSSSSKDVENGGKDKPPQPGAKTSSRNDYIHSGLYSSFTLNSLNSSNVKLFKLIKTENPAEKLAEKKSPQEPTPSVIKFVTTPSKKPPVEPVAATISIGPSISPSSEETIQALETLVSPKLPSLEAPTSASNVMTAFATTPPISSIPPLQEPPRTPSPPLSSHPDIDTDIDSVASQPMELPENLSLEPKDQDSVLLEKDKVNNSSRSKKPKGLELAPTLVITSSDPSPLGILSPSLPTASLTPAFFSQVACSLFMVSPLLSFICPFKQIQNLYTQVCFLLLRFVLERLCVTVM
# Outline: as §1
# ETV2 = molecular target: T3, ETV2 (Homo sapiens, UniProt O00321 1-342); conditions: protein: recombinant; tags: N-terminal GST; dsDNA, one strand shown
# T3 sequence: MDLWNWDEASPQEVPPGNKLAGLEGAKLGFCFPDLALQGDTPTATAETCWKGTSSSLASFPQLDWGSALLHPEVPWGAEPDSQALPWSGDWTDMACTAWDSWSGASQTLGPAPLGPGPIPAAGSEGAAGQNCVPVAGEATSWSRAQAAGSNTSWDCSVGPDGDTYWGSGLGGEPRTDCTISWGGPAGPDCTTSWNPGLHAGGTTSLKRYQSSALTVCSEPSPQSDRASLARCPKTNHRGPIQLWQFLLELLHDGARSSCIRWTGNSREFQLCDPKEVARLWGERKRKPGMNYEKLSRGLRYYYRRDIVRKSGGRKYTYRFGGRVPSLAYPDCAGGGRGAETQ
# Outline: as §1
# ELF3 = molecular target: T4, ELF3 (Homo sapiens, UniProt P78545 1-371); conditions: protein: recombinant; tags: N-terminal GST; dsDNA, one strand shown
# T4 sequence: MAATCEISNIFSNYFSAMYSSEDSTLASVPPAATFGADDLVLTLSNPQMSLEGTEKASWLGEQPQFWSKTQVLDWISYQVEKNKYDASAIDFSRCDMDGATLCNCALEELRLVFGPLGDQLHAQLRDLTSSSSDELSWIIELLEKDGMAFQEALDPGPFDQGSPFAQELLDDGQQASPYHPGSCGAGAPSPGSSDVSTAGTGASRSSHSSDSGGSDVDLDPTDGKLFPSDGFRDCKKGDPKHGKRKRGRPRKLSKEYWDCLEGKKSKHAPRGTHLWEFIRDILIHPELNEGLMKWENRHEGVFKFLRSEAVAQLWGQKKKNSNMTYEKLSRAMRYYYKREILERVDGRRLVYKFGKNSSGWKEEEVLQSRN
# Outline: as §1
# CRX = CRX (Homo sapiens, UniProt O43186 1-299); conditions: protein: recombinant; tags: N-terminal GST; dsDNA, one strand shown
# Sequence of CRX (O43186 whole entry): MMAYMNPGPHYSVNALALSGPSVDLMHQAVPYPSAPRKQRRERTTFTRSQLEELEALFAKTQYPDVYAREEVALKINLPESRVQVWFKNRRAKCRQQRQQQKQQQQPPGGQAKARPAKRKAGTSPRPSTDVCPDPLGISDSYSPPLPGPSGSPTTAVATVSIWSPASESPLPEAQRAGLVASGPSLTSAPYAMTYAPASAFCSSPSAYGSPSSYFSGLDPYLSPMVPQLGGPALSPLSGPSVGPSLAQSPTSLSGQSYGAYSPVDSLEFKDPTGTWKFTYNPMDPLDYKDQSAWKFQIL
# Outline: as §1
# ETV1 = ETV1 (Homo sapiens, UniProt P50549 1-477); conditions: protein: recombinant; tags: N-terminal GST; dsDNA, one strand shown
# Sequence of ETV1 (P50549 whole entry): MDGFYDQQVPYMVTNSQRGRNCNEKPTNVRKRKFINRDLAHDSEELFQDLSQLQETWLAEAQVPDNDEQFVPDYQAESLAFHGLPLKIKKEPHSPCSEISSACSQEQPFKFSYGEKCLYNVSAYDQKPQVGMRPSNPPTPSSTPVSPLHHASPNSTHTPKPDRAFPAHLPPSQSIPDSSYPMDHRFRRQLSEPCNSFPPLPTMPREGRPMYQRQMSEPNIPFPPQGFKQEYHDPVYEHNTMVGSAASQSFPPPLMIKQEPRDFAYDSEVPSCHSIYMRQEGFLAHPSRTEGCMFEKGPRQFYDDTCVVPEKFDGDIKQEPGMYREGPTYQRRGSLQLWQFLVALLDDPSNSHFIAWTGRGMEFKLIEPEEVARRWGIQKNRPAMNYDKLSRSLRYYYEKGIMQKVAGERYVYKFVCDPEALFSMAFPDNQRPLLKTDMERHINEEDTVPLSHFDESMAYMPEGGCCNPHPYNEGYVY
# Outline: as §1
# ERF = molecular target: T5, ERF (Homo sapiens, UniProt P50548 1-548); conditions: protein: recombinant; tags: N-terminal GST; dsDNA, one strand shown
# T5 sequence: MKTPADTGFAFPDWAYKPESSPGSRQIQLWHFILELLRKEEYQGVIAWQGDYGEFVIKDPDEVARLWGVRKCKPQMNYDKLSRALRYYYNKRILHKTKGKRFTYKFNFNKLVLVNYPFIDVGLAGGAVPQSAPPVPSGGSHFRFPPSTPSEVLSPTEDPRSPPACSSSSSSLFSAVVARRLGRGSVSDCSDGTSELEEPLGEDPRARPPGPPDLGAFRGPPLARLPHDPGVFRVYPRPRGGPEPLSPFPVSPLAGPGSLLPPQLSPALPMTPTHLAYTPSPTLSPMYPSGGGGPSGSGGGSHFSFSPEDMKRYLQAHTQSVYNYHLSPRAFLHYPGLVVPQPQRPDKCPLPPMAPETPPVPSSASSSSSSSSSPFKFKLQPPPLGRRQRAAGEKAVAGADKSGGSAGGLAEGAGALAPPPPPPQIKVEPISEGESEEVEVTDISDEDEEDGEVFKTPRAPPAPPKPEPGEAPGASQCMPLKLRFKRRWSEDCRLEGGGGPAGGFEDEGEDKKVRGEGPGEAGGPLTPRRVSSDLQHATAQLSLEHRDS
# Outline: as §1
# ETV3L = molecular target: T6, ETV3L (Homo sapiens, UniProt Q6ZN32 1-361); conditions: protein: recombinant; tags: N-terminal GST; dsDNA, one strand shown
# T6 sequence: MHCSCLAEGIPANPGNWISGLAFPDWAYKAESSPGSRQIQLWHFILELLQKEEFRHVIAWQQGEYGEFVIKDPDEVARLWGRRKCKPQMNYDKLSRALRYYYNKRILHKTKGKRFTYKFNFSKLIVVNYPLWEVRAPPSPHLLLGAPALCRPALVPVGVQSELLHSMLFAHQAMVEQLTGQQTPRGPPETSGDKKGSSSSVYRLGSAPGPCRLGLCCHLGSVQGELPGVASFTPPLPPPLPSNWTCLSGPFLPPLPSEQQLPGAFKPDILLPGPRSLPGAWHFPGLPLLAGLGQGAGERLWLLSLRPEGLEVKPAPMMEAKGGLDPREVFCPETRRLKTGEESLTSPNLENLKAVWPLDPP
# Outline: as §1
# ETS2 = molecular target: T7, ETS2 (Homo sapiens, UniProt P15036 1-469); conditions: protein: recombinant; tags: N-terminal GST; dsDNA, one strand shown
# T7 sequence: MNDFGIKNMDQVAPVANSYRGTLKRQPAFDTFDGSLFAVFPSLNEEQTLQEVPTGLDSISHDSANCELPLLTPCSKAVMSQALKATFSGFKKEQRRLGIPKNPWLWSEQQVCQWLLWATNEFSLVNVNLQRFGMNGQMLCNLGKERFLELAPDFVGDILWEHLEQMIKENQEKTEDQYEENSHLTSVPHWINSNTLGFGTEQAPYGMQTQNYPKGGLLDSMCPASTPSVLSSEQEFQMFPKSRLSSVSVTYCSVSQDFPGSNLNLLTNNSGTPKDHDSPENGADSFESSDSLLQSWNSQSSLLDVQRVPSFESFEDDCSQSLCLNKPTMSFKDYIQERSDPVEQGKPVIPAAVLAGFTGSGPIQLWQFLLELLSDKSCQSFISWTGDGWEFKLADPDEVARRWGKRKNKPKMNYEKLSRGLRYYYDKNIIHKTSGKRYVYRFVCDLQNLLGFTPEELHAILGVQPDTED
# Outline: as §1
# ETV7 = molecular target: T8, ETV7 (Homo sapiens, UniProt Q9Y603 1-341); conditions: protein: recombinant; tags: N-terminal GST; dsDNA, one strand shown
# T8 sequence: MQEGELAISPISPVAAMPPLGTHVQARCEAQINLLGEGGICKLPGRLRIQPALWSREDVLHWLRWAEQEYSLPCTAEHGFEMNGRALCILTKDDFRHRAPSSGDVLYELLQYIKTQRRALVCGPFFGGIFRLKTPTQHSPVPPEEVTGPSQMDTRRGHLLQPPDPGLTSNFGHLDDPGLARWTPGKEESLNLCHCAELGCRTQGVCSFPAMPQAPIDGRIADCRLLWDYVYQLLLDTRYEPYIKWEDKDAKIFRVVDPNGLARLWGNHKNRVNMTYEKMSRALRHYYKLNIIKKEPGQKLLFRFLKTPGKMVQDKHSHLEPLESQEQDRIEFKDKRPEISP
# Outline: as §1
# ELF5 = molecular target: T9, ELF5 (Homo sapiens, UniProt Q9UKW6-2 1-255); conditions: protein: recombinant; tags: N-terminal GST; dsDNA, one strand shown
# T9 sequence: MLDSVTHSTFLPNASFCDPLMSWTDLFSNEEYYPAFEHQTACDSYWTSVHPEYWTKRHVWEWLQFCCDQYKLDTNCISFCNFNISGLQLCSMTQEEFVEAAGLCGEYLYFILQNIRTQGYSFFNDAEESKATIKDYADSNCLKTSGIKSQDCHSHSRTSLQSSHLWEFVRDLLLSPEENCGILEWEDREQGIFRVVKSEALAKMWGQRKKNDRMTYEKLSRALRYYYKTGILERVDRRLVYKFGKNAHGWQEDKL
# Outline: as §1
# ETV3 = molecular target: T10, ETV3 (Homo sapiens, UniProt P41162-2 1-143); conditions: protein: recombinant; tags: N-terminal GST; dsDNA, one strand shown
# T10 sequence: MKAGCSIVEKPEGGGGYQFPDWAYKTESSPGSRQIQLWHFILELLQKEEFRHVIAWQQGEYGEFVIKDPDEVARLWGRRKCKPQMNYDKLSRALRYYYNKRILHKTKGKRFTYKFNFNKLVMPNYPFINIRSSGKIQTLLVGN
# Outline: as §1
# ETV6 = ETV6 (Homo sapiens, UniProt P41212 1-452); conditions: protein: recombinant; tags: N-terminal GST; dsDNA, one strand shown
# Sequence of ETV6 (P41212 whole entry): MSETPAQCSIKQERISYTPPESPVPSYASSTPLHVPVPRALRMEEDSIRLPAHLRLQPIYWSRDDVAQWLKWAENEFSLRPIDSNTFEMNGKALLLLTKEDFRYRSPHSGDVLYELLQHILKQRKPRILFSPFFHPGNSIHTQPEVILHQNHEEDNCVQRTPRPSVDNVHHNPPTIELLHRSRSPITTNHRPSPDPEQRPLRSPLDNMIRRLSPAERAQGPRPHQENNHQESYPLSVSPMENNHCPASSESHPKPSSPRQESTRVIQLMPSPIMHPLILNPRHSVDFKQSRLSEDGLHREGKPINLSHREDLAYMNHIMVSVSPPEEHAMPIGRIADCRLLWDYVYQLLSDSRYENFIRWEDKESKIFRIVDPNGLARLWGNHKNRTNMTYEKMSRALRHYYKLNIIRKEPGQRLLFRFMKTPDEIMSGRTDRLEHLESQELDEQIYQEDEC
# Outline: as §1
# SPDEF = molecular target: T11, SPDEF (Homo sapiens, UniProt O95238 1-335); conditions: protein: recombinant; tags: N-terminal GST; dsDNA, one strand shown
# T11 sequence: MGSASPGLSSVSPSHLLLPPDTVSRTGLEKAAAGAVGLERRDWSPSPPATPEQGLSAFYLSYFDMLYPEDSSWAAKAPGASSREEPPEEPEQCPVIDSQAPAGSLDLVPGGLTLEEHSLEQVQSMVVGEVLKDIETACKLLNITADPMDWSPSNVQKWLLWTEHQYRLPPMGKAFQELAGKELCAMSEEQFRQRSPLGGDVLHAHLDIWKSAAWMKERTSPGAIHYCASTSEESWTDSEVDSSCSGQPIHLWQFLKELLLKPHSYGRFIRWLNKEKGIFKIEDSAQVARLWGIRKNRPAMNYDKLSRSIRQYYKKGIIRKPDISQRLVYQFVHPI
# Outline: as §1
Sequence,binding signal (FEV),binding signal (ETV5),binding signal (HSF1),binding signal (ELF4),binding signal (ELK4),binding signal (ETV2),binding signal (ELF3),binding signal (CRX),binding signal (ETV1),binding signal (ERF),binding signal (ETV3L),binding signal (ETS2),binding signal (ETV7),binding signal (ELF5),binding signal (ETV3),binding signal (ETV6),binding signal (SPDEF)
AAGACT,"1.08 fold enrichment (6-mer frequency, TF over GST control)","1.09 fold enrichment (6-mer frequency, TF over GST control)","1.23 fold enrichment (6-mer frequency, TF over GST control)","1.14 fold enrichment (6-mer frequency, TF over GST control)","1.06 fold enrichment (6-mer frequency, TF over GST control)","1.07 fold enrichment (6-mer frequency, TF over GST control)","1.1 fold enrichment (6-mer frequency, TF over GST control)","1.36 fold enrichment (6-mer frequency, TF over GST control)","1.02 fold enrichment (6-mer frequency, TF over GST control)","1.16 fold enrichment (6-mer frequency, TF over GST control)","1.04 fold enrichment (6-mer frequency, TF over GST control)","1.07 fold enrichment (6-mer frequency, TF over GST control)","1.08 fold enrichment (6-mer frequency, TF over GST control)","1.15 fold enrichment (6-mer frequency, TF over GST control)","1.12 fold enrichment (6-mer frequency, TF over GST control)","1.13 fold enrichment (6-mer frequency, TF over GST control)",–
AAATAG,"1.16 fold enrichment (6-mer frequency, TF over GST control)","1.2 fold enrichment (6-mer frequency, TF over GST control)","1.09 fold enrichment (6-mer frequency, TF over GST control)","1.02 fold enrichment (6-mer frequency, TF over GST control)","1.15 fold enrichment (6-mer frequency, TF over GST control)","1.06 fold enrichment (6-mer frequency, TF over GST control)","1.17 fold enrichment (6-mer frequency, TF over GST control)","1.11 fold enrichment (6-mer frequency, TF over GST control)","1.11 fold enrichment (6-mer frequency, TF over GST control)","1.11 fold enrichment (6-mer frequency, TF over GST control)","1.15 fold enrichment (6-mer frequency, TF over GST control)","1.12 fold enrichment (6-mer frequency, TF over GST control)","1.23 fold enrichment (6-mer frequency, TF over GST control)","1.14 fold enrichment (6-mer frequency, TF over GST control)","1.21 fold enrichment (6-mer frequency, TF over GST control)","1.18 fold enrichment (6-mer frequency, TF over GST control)","1 fold enrichment (6-mer frequency, TF over GST control)"
